Data reported in PubChem BioAssay (EPA / NIEHS).
Records with an inconclusive call do not appear. Calls of active or inactive are those of the source. How the source made its calls: active means hit-call score of the fitted dose curve at least 0.9, where 1 is the maximum; inconclusive means response in the unintended direction; inactive means score below 0.9.

These molecules were tested on Cytochrome P450 3A4 (Homo sapiens) (UniProt P08684) (assay: CLD_CYP3A4_6hr: CellzDirect (CLD) Gene Expression Assay for xenobiotic metabolism (CYP3A4) at 6 hours (AID 2283680)).
Method: CLD_6hr is a cell-based, multiplexed-readout assay that uses hepatocyte, a human liver primary cell, with measurements taken at 6 hours after chemical dosing in a 96-well plate.CLD_CYP3A4_6hr is one of 16 assay component(s) measured or calculated from the CLD_6hr assay. It is designed to make measurements of mRNA induction, a form of inducible reporter, as detected with chemiluminescence signals by Quantitative Nuclease Protection Assay (qNPA) technology.Data from the assay component CLD_CYP3A4_6hr was analyzed at the endpoint, CLD_CYP3A4_6hr, in the positive analysis fitting direction relative to DMSO as the negative control and baseline of activity. Using a type of inducible reporter, gain-of-signal activity can be used to understand changes in the reporter gene as they relate to the gene CYP3A4. Furthermore, this assay endpoint can be referred to as a primary readout. To generalize the intended target to other relatable targets, this assay endpoint is annotated to the cyp intended target family, where subfamily is xenobiotic metabolism.
Human hepatocyte cultures were treated daily for two consecutive days with fresh dosing solutions containing appropriate concentrations of the 320 ToxCast chemicals (chemical identities were blinded to CellzDirect and other ToxCast collaborators), vehicle control (0.2% DMSO), and positive control inducers as summarized in Table 1. Due to the large number of treatment groups and chemicals examined, the ToxCast chemicals were divided into two groups (spanning two independent cultures of hepatocytes from separate donor preparations (Hu778: ToxCast plates 1 and 2; Hu776: ToxCast plates 3 and 4). Each preparation of human hepatocyte cultures was treated with respective vehicle control, medium only control, set of six positive controls/reference chemicals for the five hepatic receptor pathways, and a subset of eight of the ToxCast chemicals (indoxacarb, pyrithiobac-sodium, norflurazon, cyhalofop-butyl, methomyl, thiram, acetochlor, and propiconazole). These replicate data, coupled with internal replicates designed within the blinded ToxCast chemical library, provided additional data to evaluate interindividual differences between hepatocyte preparations and their potential impact on chemical profiles.Cell morphology and integrity were evaluated using phase-contrast microscopy as an indicator of hepatocyte cell health (Tyson & Green, 1987). Cultures for each treatment group (i.e., media, vehicle [0.2% DMSO], positive control inducers [multiple concentrations], and the ToxCast chemicals [multiple concentrations]) were observed and cell morphology was assessed relative to vehicle control cultures at each harvest time point (0, 6, 24, or 48 h). […] Images were evaluated at the conclusion of the study to assess changes in cell integrity and account for the effects of chemical exposure on uncharacteristic changes in concentration-dependent gene expression profiles. The results from these determinations of apparent cytotoxicity were annotated (yes/no) alongside the corresponding qNPA data for reference.At the conclusion of each treatment period, hepatocyte cultures (96-well) were washed with 1 volume of HBSS, lysed by addition of 25 ul ArrayPlate lysis buffer (HTG, Tucson, AZ), and 70 ul/well of Denaturation Oil, denatured by incubation at 95C for 10 min, and frozen at approximately -70C until analysis by nuclease protection assay (qNPA) (Roberts et al., 2007). For qNPA analysis, cell lysates were thawed at 50C for approximately 30 min, qNPA probes were added, and samples were incubated at 95C for 10 min to begin the detection process by denaturing the target RNA, dissociating the duplexes and secondary structure hybridization. At the conclusion of the hybridization period, S1 nuclease reagent was added to each sample to digest all nonprotected nucleotides at 50C for 60-90 min. […]

Chain of Cytochrome P450 3A4 (Homo sapiens) (P08684 whole entry, looked up): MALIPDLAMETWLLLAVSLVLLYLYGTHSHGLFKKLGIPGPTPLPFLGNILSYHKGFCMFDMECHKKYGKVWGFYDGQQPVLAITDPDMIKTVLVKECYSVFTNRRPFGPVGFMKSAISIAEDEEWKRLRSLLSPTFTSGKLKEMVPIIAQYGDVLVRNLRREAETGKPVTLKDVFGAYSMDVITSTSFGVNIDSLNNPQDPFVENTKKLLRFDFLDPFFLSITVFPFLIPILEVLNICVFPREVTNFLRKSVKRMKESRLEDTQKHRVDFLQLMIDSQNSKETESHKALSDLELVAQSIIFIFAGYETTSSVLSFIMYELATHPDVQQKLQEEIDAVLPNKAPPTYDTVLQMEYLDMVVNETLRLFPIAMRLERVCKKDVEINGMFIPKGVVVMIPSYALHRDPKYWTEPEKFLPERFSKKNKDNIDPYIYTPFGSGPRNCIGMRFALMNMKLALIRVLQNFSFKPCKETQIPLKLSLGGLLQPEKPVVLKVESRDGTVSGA

**Q.** How did the AC50 turn out when `CCOc1cc(C(C)(C)C)ccc1C1COC(c2c(F)cccc2F)=N1` (stereo not given) was run?
**A.** 4.26 µM (active)

**Q.** How did the outcome turn out when `CC(C)Oc1cccc(NC(=O)c2ccccc2C(F)(F)F)c1` was run?
**A.** inactive

**Q.** Which outcome does the source give for `N#Cc1c(Cl)cccc1Cl` here?
**A.** inactive

**Q.** For `CC(C)NC(=O)N1CC(=O)N(c2cc(Cl)cc(Cl)c2)C1=O`, which outcome is on record?
**A.** inactive

**Q.** How did the outcome turn out when `N#CN=C1SCCN1Cc1ccc(Cl)nc1` was run?
**A.** inactive

**Q.** Which outcome does the source give for `CS(=O)(=O)c1ccc(C(=O)C2C(=O)CCCC2=O)c([N+](=O)[O-])c1` here?
**A.** inactive

**Q.** For `CC(C)(C)C(=O)C(Oc1ccc(Cl)cc1)n1cncn1` (stereo not given), which AC50 is on record?
**A.** 0.434 µM (active)

**Q.** `Cc1c(COC(=O)[C@@H]2[C@H](/C=C(\Cl)C(F)(F)F)C2(C)C)cccc1-c1ccccc1` was tested. Which AC50 did it give?
**A.** 3.44 µM (active)

**Q.** How did the outcome turn out when `CC(C)=CC1C(C(=O)OCc2coc(Cc3ccccc3)c2)C1(C)C` (stereo not given) was run?
**A.** inactive

**Q.** With `COC(=O)c1c(C(F)F)nc(C(F)(F)F)c(C2=NCCS2)c1CC(C)C` as the molecule, how does the outcome read?
**A.** inactive

**Q.** For `CCOc1nc(F)cc2nc(S(=O)(=O)Nc3c(Cl)cccc3Cl)nn12`, which outcome is on record?
**A.** inactive

**Q.** For `CCOP(=O)(OCC)Oc1nc(Cl)c(Cl)cc1Cl`, which AC50 is on record?
**A.** 9.77 µM (active)

**Q.** With `CCOP(=S)(OCC)Oc1nc(Cl)n(C(C)C)n1` as the molecule, how does the AC50 read?
**A.** 0.466 µM (active)

**Q.** How did the outcome turn out when `Clc1cccc(C(Cl)(Cl)Cl)n1` was run?
**A.** inactive

**Q.** `CC1(C)C(C(=O)OC(C#N)c2cccc(Oc3ccccc3)c2)C1(C)C` (stereo not given) was tested. Which AC50 did it give?
**A.** 3.71 µM (active)

**Q.** With `CNC(=O)N(C)c1nnc(C(C)(C)C)s1` as the molecule, how does the outcome read?
**A.** inactive

**Q.** For `CCCC(=NOCC)C1=C(O)CC(CC(C)SCC)CC1=O` (stereo not given), which AC50 is on record?
**A.** 20 µM (active)

**Q.** `O=C(O)c1c(Cl)ccc2cc(Cl)cnc12` was tested. Which outcome did it give?
**A.** inactive

**Q.** With `Cc1nc(N(C)C)nc(OC(=O)N(C)C)c1C` as the molecule, how does the AC50 read?
**A.** 5.6 µM (active)

**Q.** With `COc1cc(Cl)c(OC)cc1Cl` as the molecule, how does the outcome read?
**A.** inactive

**Q.** `COCC(C)N(C(=O)CCl)c1c(C)csc1C` (stereo not given) was tested. Which outcome did it give?
**A.** inactive

**Q.** How did the AC50 turn out when `C=CCOC(=O)C(C)(C)OC(=O)c1cc(-n2c(=O)cc(C(F)(F)F)n(C)c2=O)ccc1Cl` was run?
**A.** 0.29 µM (active)

**Q.** `COP(=S)(OC)Oc1ccc([N+](=O)[O-])c(C)c1` was tested. Which outcome did it give?
**A.** inactive

**Q.** For `O=c1n(Cl)c(=O)n(Cl)c(=O)n1Cl`, which outcome is on record?
**A.** inactive

**Q.** For `CC(C)N1C(=O)N(c2ccccc2)CSC1=NC(C)(C)C`, which outcome is on record?
**A.** inactive

**Q.** Which outcome does the source give for `Cc1cc(C)nc(Nc2ccccc2)n1` here?
**A.** inactive

**Q.** Which outcome does the source give for `CSC(=O)c1c(C(F)F)nc(C(F)(F)F)c(C(=O)SC)c1CC(C)C` here?
**A.** inactive

**Q.** With `CC1(C)CCC(=Cc2ccc(Cl)cc2)C1(O)Cn1cncn1` (stereo not given) as the molecule, how does the outcome read?
**A.** inactive

**Q.** How did the AC50 turn out when `CC1(C)CON(Cc2ccccc2Cl)C1=O` was run?
**A.** 1.89 µM (active)

**Q.** With `CCCCC(O)(Cn1cncn1)c1ccc(Cl)cc1Cl` (stereo not given) as the molecule, how does the outcome read?
**A.** inactive

**Q.** For `Clc1nc(Cl)nc(Nc2ccccc2Cl)n1`, which outcome is on record?
**A.** inactive

**Q.** With `CCOc1nc(C(Cl)(Cl)Cl)ns1` as the molecule, how does the outcome read?
**A.** inactive

**Q.** How did the outcome turn out when `COCc1cnc(C2=NC(C)(C(C)C)C(=O)N2)c(C(=O)O)c1` (stereo not given) was run?
**A.** inactive

**Q.** How did the outcome turn out when `CO/N=C(/C1=NOCCO1)c1ccccc1Oc1ncnc(Oc2ccccc2Cl)c1F` was run?
**A.** inactive

**Q.** For `CC(C)Nc1nc(Cl)nc(NC(C)C)n1`, which AC50 is on record?
**A.** 20 µM (active)

**Q.** `CCSC(=O)N1CCCCCC1` was tested. Which outcome did it give?
**A.** inactive

**Q.** With `COC(=O)NC(=S)Nc1ccccc1NC(=S)NC(=O)OC` as the molecule, how does the outcome read?
**A.** inactive

**Q.** `CCCCOCN(C(=O)CCl)c1c(CC)cccc1CC` was tested. Which outcome did it give?
**A.** inactive

**Q.** With `CCNP(=S)(OC)O/C(C)=C/C(=O)OC(C)C` (stereo not given) as the molecule, how does the AC50 read?
**A.** 1.9 µM (active)

**Q.** With `COP(=S)(OC)SCn1nnc2ccccc2c1=O` as the molecule, how does the AC50 read?
**A.** 0.975 µM (active)
